In PMC12864922, “TDP-43 directly inhibits mRNA accumulation in neurites through modulation of mRNA stability”:
Over roughly 9,900 sequences, “r (bound/input frequency ratio)” has its median near 0.7; the highest 2% begin near 6.5. This is one part of a sample in which the highest values are shown more often than they occur.

B1: ENSMUSG00000042529.105|Kcnj12 (ssRNA)
RNA: GGGAGUUCUACAGUCCGACGAUCGCUUCGAUAUCCGCAUGCUAAGGUCUGUUUUCUCCCUCACGUGGGCCAGGGCCUUAAGCGAGUUGUCAUGCUUAAGGAUGAAUCAGGCUGCUUGUGACCAUGUUAACGAUUCUAAUAAAGUGUCUGGAUGUCUCUUGGGGGUGGGGCCCACUAGGGUGAAUCUGGCUUGCUCUUCUGUUUGAUGUUGUUGUACCUCAGCUGCCUCAGGGCUGGGUUUAGACACCCCUUCCCCCACCCCCACUCCGUACUCCCUGUUGUGCUUCCCUUCCUAUUUAGUCCCCUCUUGCGGUCGCACUAGUGUGGAAUUCUCGGGUGUCAAGG
B2: ENSMUSG00000090935.77|Synj2bp (ssRNA)
RNA: GGGAGUUCUACAGUCCGACGAUCGCUUCGAUAUCCGCAUGCUACUUUGUCAGCAUAGGCAGGAGUCCUUUAGGAUUUCUGCCUAUCAGUAAAAGAAGUAUGUAACCCAAGUUCUACCUUCAGUGGAUUAAAGUUUCAUUAAGUGAAAAUGGAAAGAAAGUAGAAUUACUUGGUAAGAGGCCAAAUGAGGAUACAGAGGCUGAAGAAGAUUGAAAGGAGCUAGUGUAAACAAACAAACAAACAAACAAACAAAAAACCAAACCCCAAAACAAAAACAAAAACAAAACAAAAUUGGAGAAAGCAGCUCUUGCGGUCGCACUAGUGUGGAAUUCUCGGGUGUCAAGG
B3: ENSMUSG00000090935.604|Synj2bp|54:59 (ssRNA)
RNA: GGGAGUUCUACAGUCCGACGAUCGCUUCGAUAUCCGCAUGCUACUAAUAGACACUGUUUGCUUCAGUUGUUUUUGUUUCCUUUUCCUACAGUUUUCACACACGGUGAUUUCAUUUAAUUAAUUGGACAGUCUAGCCACAGGCAACAAAUAGAAAUAGUAUUUGUAAUUAUAGUCUAUGCCAGGGACUGUCUUAAACUGAUUAGUAACACUAUGACUUACCCUGAGAUCUAAGUAUUGCUAUAAAGAGACUGAAGAGGAGAGAAUAAAGUAUUUUCCUAGGACUACAUAGUUGGUAAAAGAGAACUCUUGCGGUCGCACUAGUGUGGAAUUCUCGGGUGUCAAGG
B4: ENSMUSG00000035279.10|Ssc5d|99:105 (ssRNA)
RNA: GGGAGUUCUACAGUCCGACGAUCGCUUCGAUAUCCGCAUGCUAAUGCCUUCAAACCACCCAGAAGCCAGACCUUACACUCAGCUUCAGACCACCUCACUCAAGGGCCAACCCCUAAUCACAACCCAGAUCCUUUUGGGCCAACACACACCCCAUUACCACCAGUAAGGGUCAUGGCUUGUGAGCCACCUGCCUUGGUGGAGCUGGUAGGUGCUGUGAGGGAGGUGGGUGACCAGCUGCAGAGACUGACCUGGGUCCUGGAGCAGGACCGGCAGGAGCGCCAAGUCCUGGCACUGGGCCUAGCCCUCUUGCGGUCGCACUAGUGUGGAAUUCUCGGGUGUCAAGG
B5: ENSMUSG00000031028.241|Tub (ssRNA)
RNA: GGGAGUUCUACAGUCCGACGAUCGCUUCGAUAUCCGCAUGCUAGGUUCUGGGGCUGGGCUUGGACACGCCCUCCAUUGGGAUGGCACCACUCAUCUGGUGGGCUUGGGAACUCCAAGCUCUUGCCUGUGUGCCAUCUGUGAGAAGCUUCUUGGAGCUGAGACACCAGAGGGAAGCAAAGAGCAUUUAGACAUUGCUUUUUGCUUUGAAAUAGAUAUGUUUGGAAACGCUAAGUAGAAGUUUAAAAAGUAGAGUCAUGUAGAGUCAUGCUUUGAAUAUGUGGGUCAUGCUUUAGAUAUGAAGAGCUCUUGCGGUCGCACUAGUGUGGAAUUCUCGGGUGUCAAGG
B6: ENSMUSG00000061578.211|Ksr2 (ssRNA)
RNA: GGGAGUUCUACAGUCCGACGAUCGCUUCGAUAUCCGCAUGCUAUGACACAAGAGGCAAAGCUGUCCCUAAGCAGAGAAUUAGCAGGGUUAGCCAGACAGCAAAAUCCAUGUAAACAUACAAAACCACCCCCCCUUUUUGAGUGGCCCUAUUGGAUGUACACACUAGGACCAAGCACGGGUCCAAAGCAGGAAGACUGAUUGACAGUAGUCACACUUCUAGAGAGAUGUACCCCAUGACACUUUCAAGUCUUUUCAGAACCUUCUCACCCCUUUGCAAAGCUCUUGCCGUCUGCACCCGGGACCCUCUUGCGGUCGCACUAGUGUGGAAUUCUCGGGUGUCAAGG
B7: ENSMUSG00000090935.117|Synj2bp (ssRNA)
RNA: GGGAGUUCUACAGUCCGACGAUCGCUUCGAUAUCCGCAUGCUAUUUGCCCUCACCAUGGUAGCAGUUUGGGCCUUCGUGAGAUACCGAAAGCAGCUUUGAAAUGCUUGCUGUCUUCCAGUGUGUCCAAUGAACUCUCUCUCUCACUCACCAUCUCUGACAUCCUCCCAUAUUCUUUCUCCUCCACAUAGCCAAUACAAGAUUUAAAGUGACUGCUUAUCACCCAAAACCCUGCUAUUCAAAAUCUCCUAUUCUAAUGGAAGAGUACAGGGGUUAUUUGAAGAAAAGCUGUGGUGGUGUGUGUGCUCUUGCGGUCGCACUAGUGUGGAAUUCUCGGGUGUCAAGG
B8: ENSMUSG00000061578.735|Ksr2 (ssRNA)
RNA: GGGAGUUCUACAGUCCGACGAUCGCUUCGAUAUCCGCAUGCUAUGUAUCAAGACCUUGGAGUUGUCUAAGGCUGUGGGUUUUAAAUACCUGCUGCAGGCCUCCCAUCUCUGGCUCUUUGUUUCCACUCUGGCCCAAGUUUGAGUCUCCAUAUGGGCCCUUCCUGUCCUCAUGCCCUGCCUGUCUUCAUUCCACCCAUCCACCCUCCUAAGGAUUGGUCUUGUUCCGAGAGUGAUCCUGGUAACGCCAAGCCUCCCUCUGCCCCUGUGUUGGCUUCUGUGACGGACUACCACACACCAAGAGGUCUCUUGCGGUCGCACUAGUGUGGAAUUCUCGGGUGUCAAGG
B9: ENSMUSG00000029028.148|Lrrc47 (ssRNA)
RNA: GGGAGUUCUACAGUCCGACGAUCGCUUCGAUAUCCGCAUGCUAUUGAGAACAUCAUGUUGUGAGUGUAAUCUUCUUAGAGCUUGUUUCCAGGCACCGUGCUGCCGCCAUGCUCCCAGGGCAGCAUCUGCCUUCCACGGCUGUGCUUGGAACUGUAGUGCUGGUCGUUGUUGGCACAUCUGCGCCUUGGCCAAGGAAGUUAUCUAUGUCCGUGUAGUCCUUUGUAGUCAGACAGAUGCUUCGUGGACUGUGCCUCACACAUGGCCCUGCAGGCUCCAUGUCAGCGUGUCCCACUAUUCAUGUCCCUCUUGCGGUCGCACUAGUGUGGAAUUCUCGGGUGUCAAGG
B10: ENSMUSG00000004113.103|Cacna1b (ssRNA)
RNA: GGGAGUUCUACAGUCCGACGAUCGCUUCGAUAUCCGCAUGCUAAUCCUAAGCAGGAGGUAGCUGAGUUGAGAUGGACCCAGCAAAUCCAAAUCCUAUGUCAUGGCCUCCAGCAUCCAGGGUGGGUCCUUGGGACUUUUCUUAGGAGGGACUUUCUGAGCCUCGUGGAGAGUGUGGUUUGUCCAAAUGUGUGGCAUGGGAGAUAGGGUACCCCUGAAAGCAAGGAAAGGAGCCCAGCUGUGGCCUGGUAGCACCUGCCGGCACCAGUGAUCUCACGUCUCUUGUGGUCUUGGAGUCAAAUAGCACUCUUGCGGUCGCACUAGUGUGGAAUUCUCGGGUGUCAAGG
B11: ENSMUSG00000061578.1429|Ksr2|169:173 (ssRNA)
RNA: GGGAGUUCUACAGUCCGACGAUCGCUUCGAUAUCCGCAUGCUAAGAUCUGUCUUGCUCUCUGUCUCUCUCACUCAUUGCCAACAUGUUGCUGGGAAAGAAUAUUUGAUUUAGAUGCCAAUCAGGAAGGCAAGUAGGAUGGAUGGAUGAGUGAGUGGAUAGGUAGGUAUAUAAAUGGAUGGAUGGGUGAUGGAUGGGUAAAUGAAUGGAUAGCAUACUGAAUGAAUGGAUGAUGGAUGAAUGGAUGGGUAGGUGGGUAGAUAGGUAUAUGAAUGAAUGGAUGAAUGGAUGGGUGAAUGGAUGGACUCUUGCGGUCGCACUAGUGUGGAAUUCUCGGGUGUCAAGG
B12: ENSMUSG00000035279.28|Ssc5d (ssRNA)
RNA: GGGAGUUCUACAGUCCGACGAUCGCUUCGAUAUCCGCAUGCUACAUUACCACCAGUAAGGGUCAUGGCUUGUGAGCCACCUGCCUUGGUGGAGCUGGUAGGUGCUGUGAGGGAGGUGGGUGACCAGCUGCAGAGACUGACCUGGGUCCUGGAGCAGGACCGGCAGGAGCGCCAAGUCCUGGCACUGGGCCUAGCCCAGUUGGUAGAGGCUGCUCAGGGGUUGGGGCAGCUGAGUGAGACUGUAAAGAGGCUAGCAGAGGUGGCCUGGCCCCCCAGCACUCCUGUGCCCAUGACCACCACCACACUCUUGCGGUCGCACUAGUGUGGAAUUCUCGGGUGUCAAGG
B13: ENSMUSG00000031028.488|Tub|93:99;130:136 (ssRNA)
RNA: GGGAGUUCUACAGUCCGACGAUCGCUUCGAUAUCCGCAUGCUAAGGAGGAGCUGAGAUGUGCACCCUUUUAAAUGAACAUGGGGUGGUGAUGGUGCCUUAACAAUCUUGACACUAAGGUGAAGCAAGCAAGUAAGCACACACCCUCUGGGAAGACAGGAGUCGGAAGCCAAGCACACACGCAACAGUCUGGAAGAGAGCUUUUGGUAAUCAUACCGUCUUCAGUGACAAGGCAACAAUGCUGUAAAGUGGGUUUGUUUGGUUUUGUUUUUUCUUUCUCUUUUAUGGAAAUGGCAGGUCUAUUUCUCUUGCGGUCGCACUAGUGUGGAAUUCUCGGGUGUCAAGG

biological target: TDP-43 (Homo sapiens, UniProt Q13148 1-414); experiment: RNA Bind-n-Seq with designed 260-mer pool; 25 mM Tris-HCl, 150 mM KCl, 3 mM MgCl2, BSA (printed 500 mg/mL), 20 units/mL SUPERase IN; pH not stated; 500 nM RNA pool, 1 h, 4 C; TDP-43 5, 50, 500 nM; high values mean tight binding; details: protein: recombinant; tags: SBP (GST cleaved off with PreScission; pGEX-GST-SBP)
In short: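 Binding (R) is the ratio of each oligo's mapped-read-normalized abundance in the bound fraction to its abundance in the input. To obtain it, SBP-tagged recombinant TDP-43 (5, 50 or 500 nM) on streptavidin beads was incubated with 500 nM of an in vitro-transcribed 260-nt 3′ UTR oligo pool for 1 h at 4 °C in 25 mM Tris-HCl, 150 mM KCl, 3 mM MgCl2, BSA and SUPERase IN. The RNA retained after washing was released with biotin, then reverse transcribed, amplified by PCR and sequenced.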

TDP-43, sequence (Q13148 whole entry): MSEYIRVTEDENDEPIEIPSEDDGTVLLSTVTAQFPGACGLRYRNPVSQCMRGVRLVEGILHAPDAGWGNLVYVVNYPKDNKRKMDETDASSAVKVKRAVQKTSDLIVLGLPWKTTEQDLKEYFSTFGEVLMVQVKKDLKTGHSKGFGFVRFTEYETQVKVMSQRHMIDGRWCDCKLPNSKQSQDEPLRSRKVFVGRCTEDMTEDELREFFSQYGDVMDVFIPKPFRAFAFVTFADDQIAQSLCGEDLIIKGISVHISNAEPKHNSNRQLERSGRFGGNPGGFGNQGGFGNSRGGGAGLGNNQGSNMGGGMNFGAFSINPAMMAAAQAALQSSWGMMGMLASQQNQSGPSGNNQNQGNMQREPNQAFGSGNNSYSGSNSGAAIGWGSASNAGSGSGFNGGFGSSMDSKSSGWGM

Binder | binding signal
B1 | 3.16 R (bound/input frequency ratio)
B2 | 0.858 R (bound/input frequency ratio)
B3 | 0.0675 R (bound/input frequency ratio)
B4 | 1.24 R (bound/input frequency ratio)
B5 | 0.949 R (bound/input frequency ratio)
B6 | 0.667 R (bound/input frequency ratio)
B7 | 1.43 R (bound/input frequency ratio)
B8 | 1.36 R (bound/input frequency ratio)
B9 | 1.13 R (bound/input frequency ratio)
B10 | 1.15 R (bound/input frequency ratio)
B11 | 5.89 R (bound/input frequency ratio)
B12 | 0.915 R (bound/input frequency ratio)
B13 | 0.906 R (bound/input frequency ratio)
